The values below come from PubChem BioAssay (NCATS).

Inconclusive results are not listed. Active and inactive are the calls of the source. The call rests on the fitted dose curve; in most records, active means well fitted cell-killing curve with a large enough effect; inconclusive means small, poorly fitted or top-dose-only effect, or effect the other way; inactive means no such curve, though single readings can be large or run the other way.
Potency means the concentration at half of the fitted maximal effect.

This assay can be described thus: Quantitative High-Throughput drug screen in 47 multiple myeloma cell lines against the NCATS MIPE library collection: MMM1_PLB cell viability assay (AID 1918976). Further: nearly all actives have a fitted effect of over 35% in size. To be noted: MMM1 myeloma cells viability, CellTiter-Glo, 48 h; series mostly up to 45.8 µM. An outline of the steps: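 Readout: median RLU from CellTiter-Glo after 5 min at room temperature. Preceding step was 48 h drug treatment of 500 cells/well at 37 °C, 5% CO2, with DMSO-only and media-only control wells.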
In general terms: In ATP-based viability assays light output follows the ATP content of the culture.
As for `Cc1cc(OCCCc2c(C(=O)O)n(Cc3cccnc3)c3c(-c4c(COc5ccc(N6CCN([S+](C)(=O)[O-])CC6)cc5)nn(C)c4C)cccc23)cc(C)c1Cl`, the Potency is 14.8 µM (active). With `COc1cc2c(cc1OC)CN(CCc1ccc(NC(=O)c3cc(OC)c(OC)cc3NC(=O)c3cnc4ccccc4c3)cc1)CC2`, the Potency is 2.35 µM (active). For `N#CC1(c2ccc(NC(=O)c3cccnc3NCc3ccncc3)cc2)CCCC1` the value was 18.7 µM (active). The same measure for `Cc1c(O)cccc1C(=O)N[C@@H](CSc1ccccc1)[C@H](O)CN1C[C@H]2CCCC[C@@H]2C[C@@H]1C(=O)NC(C)(C)C`: 20.9 µM (active); for `CC(=O)O[C@]1(C(C)=O)CC[C@@H]2[C@@H]3C[C@H](C)C4=CC(=O)CC[C@]4(C)[C@H]3CC[C@@]21C`: 20.9 µM (active); for `Cc1cnc(C(=O)O)c[n+]1[O-]`: 3.32 µM (active). Turning to `O=C(O)[C@H]1O[C@H](Oc2cc3oc(-c4ccccc4)cc(=O)c3c(O)c2O)[C@H](O)[C@@H](O)[C@H]1O`, the Potency was 20.9 µM (active).

For the compound `Cc1c(NC(=O)c2ccc(C(C)(C)C)cc2)cccc1-c1cn(C)c(=O)c(Nc2ccc(C(=O)N3CCOCC3)cc2)n1`, the Potency was 26.4 µM (active). The same measure for `C=C1C(=O)OC2C=C(C)CCC=C(C)CCC12` (centres undefined): 11.8 µM (active).
